Test results from PubChem BioAssay.
Calls of active or inactive are those of the source.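 The calls were made as follows: active = inhibition above the hit cutoff set in the earlier primary screen (cut at about 27% in these data); inactive = the rest.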

Biological target: Protein phosphatase methylesterase 1 (Homo sapiens) (UniProt Q9Y570)
Assay: PME-1 inhibitor activity retest, confirmation, biochemical, fluorescence polarization, FP-Rh probe, triplicate (AID 2171);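 also: 0% = enzyme with DMSO and 100% = wells lacking PME-1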
Details: recombinant PME-1, FP-Rh probe fluorescence polarization; at 5.9 µM; stronger effect = higher value

Protein phosphatase methylesterase 1 (Homo sapiens), sequence (Q9Y570 whole entry, looked up): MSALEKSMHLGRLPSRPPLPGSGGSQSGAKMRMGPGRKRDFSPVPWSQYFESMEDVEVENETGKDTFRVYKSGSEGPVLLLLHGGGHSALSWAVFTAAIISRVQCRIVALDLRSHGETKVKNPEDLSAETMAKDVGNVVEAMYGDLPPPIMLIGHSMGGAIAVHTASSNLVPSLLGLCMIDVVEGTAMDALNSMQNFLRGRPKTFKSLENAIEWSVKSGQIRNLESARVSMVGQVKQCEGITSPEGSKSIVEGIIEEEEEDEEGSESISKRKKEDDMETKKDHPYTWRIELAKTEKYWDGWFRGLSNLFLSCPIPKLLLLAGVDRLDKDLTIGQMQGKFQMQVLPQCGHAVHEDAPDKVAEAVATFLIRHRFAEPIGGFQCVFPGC

inhibition, active:
CCCCN(CCCC)CCNC(=O)c1cn(C)c2ccc(S(=O)(=O)N(C)C3CCCCC3)cc2c1=O 58.5%, Cc1ccc(N=Cc2nc(/C=C/c3cccc([N+](=O)[O-])c3)oc2O)cc1 30.2%, COc1cccc(C(=O)Oc2ccc(/C=N/Nc3ccc(C(=O)O)cc3)cc2OC)c1 36.3%, O=c1[nH]c(C2CCN(S(=O)(=O)c3ccc(C(F)(F)F)cc3)CC2)nc2c1nnn2Cc1ccc(F)cc1 79.1%, Cc1[nH]c(N=Nc2ccccc2)nc1N=Nc1ccccc1 55.2%, CCn1c(CSc2n[nH]c(N)n2)nc2cc(C(=O)O)ccc21 33.5%, COc1ccc(NS(=O)(=O)c2ccc(N/N=C(\C)c3ccncc3)c([N+](=O)[O-])c2)cc1 26.3%, O=C1C=C(N2CCCCC2)c2ccccc2C1=O 43%, CCn1c(CSc2nnc(-c3ccncc3)n2CCOC)nc2cc(C(=O)O)ccc21 51.1%, Cc1cc2c(N=O)c(NO)ccc2[nH]1 33.3%, CCn1c(CSc2nnc(-c3ccncc3)n2C)nc2cc(C(=O)O)ccc21 51.5%, Fc1ccc2nc(Nc3nc4cc5c(cc4s3)OCCO5)sc2c1 77.5%, Cn1c(=O)c(Nc2ccc(Cl)cc2)c2c3c(cccc31)C(=O)c1ccccc1-2 62.5%

inhibition, inactive:
O=C(Nc1cccc(-c2csc(Nc3ccc(Cl)cc3)n2)c1)c1cc([N+](=O)[O-])cc(C(F)(F)F)c1 -16.1%, Cc1noc(NS(=O)(=O)c2ccc(NC(=O)Nc3ccc(Cl)c(Cl)c3)cc2)c1C -8.57%, CCOC(=O)Cc1csc(NC(=O)c2sc3nc4ccc(C)cc4cc3c2N)n1 21%, COc1ccccc1NC(=O)CCC(=O)Nc1nnc(C(F)(F)F)s1 4.64%, CCOC(=O)c1sc(N/N=C/c2cc(Br)c(O)c(OC)c2)nc1C 21.6%, Oc1ccc(/C=N/Nc2ccnc3cc(Cl)ccc23)cc1O 5.4%, CCOc1cccc(CNc2ccc(O)cc2)c1OCc1ccccc1Cl 6.79%, O=C(c1ccc2oc(CCCc3ccccc3)nc2c1)N1CCCC(CCCO)C1 (stereo not given) 23.5%, Cc1ccc(NC(=S)NC(=O)c2ccc(-c3ccc(Cl)cc3)o2)c(O)c1 22.9%, Oc1ccc(N=Cc2ccc(OCc3ccccc3)cc2)cc1 6.36%, CC(C)N(C(=O)Nc1ccc2nsnc2c1)C(C)C 20.8%, Cc1cc(Nc2ccc(O)cc2)ccc1N 17.6%
